# Data published in PubChem BioAssay AID602449 (Sanford-Burnham Center for Chemical Genomics, 2012).
# Among all 360,000 compounds or so, about 5,000 (1.4%) were called active. This excerpt belongs to a sample that is enriched for actives. Values without a mark were called inactive.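 How the source made its calls: active means inhibition of 50% or more, scaled per plate between neutral and stimulator controls; inactive means the rest.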
# Assay: mitochondrial permeability transition pore inhibitors, primary screen, biochemical, isolated mouse mitochondria, absorbance (AID 602449);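 further: 0% = DMSO wells given calcium and 100% = 1 mM EGTA wells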
# Details: Ca2+ swelling absorbance, 30 min, at 10 µM, stronger effect = higher value
row,Structure (SMILES),inhibition
1,COC(=O)[C@@]12C[C@@H](CC(=O)NCCCCc3ccccc3)C(=O)N(CCc3ccc(OC)c(OC)c3)C1=CCC(C)(C)C2,-2.6%
2,C=CCOc1ccccc1CNn1c(C)n[nH]c1=S,-0.7%
3,Cc1cc(C)n(CCNS(=O)(=O)c2ccc(Cl)cc2)n1,0%
4,CCOC(=O)CSc1nc(C)c(Oc2ccc(Cl)cc2Cl)c(=O)[nH]1,2.7%
5,c1ccc2c(CSCc3nc4ccccc4[nH]3)cccc2c1,74.4% (active)
6,COc1ccc(NS(=O)(=O)c2cc(NC(=O)COc3ccccc3F)ccc2OC)cc1,0.8%
7,Cc1cccc(-c2nc3ccc(C(=O)NCCN4CCN(C)CC4)cc3nc2-c2cccc(C)c2)c1,55.9% (active)
8,COc1ccc(NC(=O)CCCN2C(=O)C(c3ccccc3)Oc3cccnc32)cc1 (centres undefined),1.6%
9,CC(=O)Nc1ccc(NC(=O)COc2ccccc2C(=O)Nc2cccc(Cl)c2Cl)cc1,6.8%
10,Cn1c(=O)c(=O)n(C)c2cc(S(=O)(=O)NCCN3CCN(c4ccccc4F)CC3)ccc21,1.9%
11,COc1ccc(CCNC(=O)c2ccccc2-c2ccccc2C(=O)O)cc1OC,-0.5%
12,O=C(CCN1CCc2ccccc2C(O)(c2ccccc2)C1)c1ccc2c(c1)OCCO2 (centres undefined),2.6%
13,CC1=C(C(=O)N2CCOCC2)CC(CC(=O)NCc2cccc3ccccc23)C(=O)N1CCC1=CCCCC1 (centres undefined),-2.5%
14,O=C(NNC(=O)c1ccc(-c2ccccc2)cc1)Nc1ccccc1,2.8%
15,CCC(C(=O)NC(C)(C)C)n1c(-c2ccccc2)nc2ccccc21 (centres undefined),1.2%
16,CN(C)CCn1c2c(c(SCC(=O)NCc3ccccc3)nc1=O)CCC2,-1%
17,CCCNC(=O)CN(Cc1ccccc1F)S(=O)(=O)c1ccc(C)cc1,1.8%
18,CCCc1ccc(OCCNC(=O)c2ccccc2Br)cc1,0.4%
19,Cc1cc(C(=O)NCCc2ccc(Cl)cc2)n(-c2ccccc2)n1,1%
20,COc1ccccc1N(C(=O)Cn1nnc2ccccc21)C(C(=O)NCc1ccco1)c1ccc(C)o1 (centres undefined),4%
21,O=C(Nc1ccc2ccccc2c1)Nc1ccc2snnc2c1,99.8% (active)
22,O=C(Nc1nnc(SCc2c(Cl)cccc2Cl)s1)c1cccc([N+](=O)[O-])c1,91.5% (active)
23,CC(C)NS(=O)(=O)c1ccc(NC(=O)C2CCCCC2)cc1,-1.2%
24,COc1ccc(C(=O)COC(=O)c2c(C)noc2C)cc1Cl,-2.4%

row,Structure (SMILES),inhibition
1,C=C(C)c1cccc(C(C)(C)NC(=O)NCCN(CC)CC)c1,1.1%
2,COc1ccccc1NC(=O)CCSc1nnc(-c2ccc(O)cc2)o1,-1.6%
3,CN(Cc1nc2ccccc2c(=O)[nH]1)Cc1cc(=O)oc2ccc3ccccc3c12,-0.3%
4,CC1(c2ccc3ccccc3c2)NC(=O)N(CC(N)=O)C1=O (centres undefined),1%
5,COc1ccccc1P(=O)(c1ccccc1)c1ccccc1NC(C)=O (centres undefined),0.1%
6,CC/C(=N\NC(=O)c1ccccc1Cl)c1ccc(Br)s1,-0.9%
7,Cc1ccc(NS(=O)(=O)c2ccc(F)cc2)nc1,-0.6%
8,O=C(Cn1nc(Cc2cccnc2)c2ccccc2c1=O)NCC1COc2ccccc2O1 (centres undefined),-1.9%
9,O=C(Nc1ccc(Cl)c(Cl)c1)N1CC=C(c2ccccc2)CC1,12.4%
10,CC1CCCCC12NC(=O)N(CC(=O)OCC(=O)NCc1ccc(F)cc1)C2=O (centres undefined),-0.2%
11,CCCCCOC(=O)NCCOC(=O)Nc1ccc(C(=O)OCC)cc1,62.1% (active)
12,O=C(CSc1nc2ccc([N+](=O)[O-])cc2[nH]1)c1ccc(Cl)cc1,104% (active)
13,CN(C(=O)Nc1ccc(Cl)cc1)n1cnc2ccccc2c1=O,55.1% (active)
14,CN(c1cccc(NC(=O)Nc2ccc(Cl)cc2)c1)S(C)(=O)=O,92.2% (active)
15,CN1CCN(c2ncc3c(n2)CC(c2ccccc2F)CC3=O)CC1 (centres undefined),1.4%
16,COc1ccc(S(=O)(=O)N2CCOCC2)cc1NC(=O)CSc1cc(C)ccc1C,-0.5%
17,CC1=C/C(=N\OS(=O)(=O)c2ccccc2)C=CC1=O,103% (active)
18,Cc1cccc(OCCNC(=O)CSc2ccc(C(F)(F)F)cc2[N+](=O)[O-])c1,80.1% (active)
19,O=C(NC(=S)N1CCCCC1c1cccnc1)c1ccccc1 (centres undefined),-1.5%
20,CCc1nnc(NS(=O)(=O)c2ccc(NC(=O)c3cccc(OC(F)(F)C(F)F)c3)cc2)s1,2.9%
21,O=C(O)/C=C/c1ccc(S(=O)(=O)N2CCCCCC2)cc1,-1.1%
22,CN(C)CC/C=C1\c2ccccc2CSc2ccccc21,2.3%
23,CC(C)(C)c1ccc(CCC2OCC(CN3CCOCC3)O2)cc1 (centres undefined),3.3%
24,CSc1ccc(/C=N/NC(=O)c2cccc(Cl)c2)cc1,3%

row,Structure (SMILES),inhibition
1,COc1cc(C(C(=O)NC2CCCC2)N(C(=O)c2ccco2)c2ccccc2C(C)=O)cc(OC)c1OC (centres undefined),-1.2%
2,CCOC(=O)Cn1c2c(c(-c3ccccc3OC)cc1=O)CCCC2,-1.1%
3,CCc1nc2c(OCc3ccccc3)cccn2c1N(C)C(=O)c1ccco1,0%
4,O=S(=O)(Nc1ccc(Oc2ncccn2)c(Cl)c1)c1ccc(F)cc1,-1.6%
5,Cc1ccc(-n2ncc3c(Nc4cccc(C(=O)O)c4)ncnc32)cc1,3.4%
6,O=C(NNC1=C(C(=O)C(F)(F)F)CCC1)c1ccncc1,0.3%
7,CCCC1=Nc2cc(C(=O)NCCN3CCCC3)ccc2Sc2ccccc21,-1.2%
8,CCOc1cccc2c1OC1(CCCCC1)N1N=C(c3cccnc3)CC21 (centres undefined),0.5%
9,Cc1ccc(-c2cc(C(=O)NCc3cn(C)nc3C)c3cc(Br)ccc3n2)cc1,1.7%
10,Cc1nc2c(-c3ccccc3)c(C)[nH]n2c(=O)c1Cl,-1%
11,CCOc1ccc(N2C(=O)/C(=C/c3ccc(C)o3)N(C)C2=S)cc1,4.3%
12,Fc1cccc2ncnc(OCc3ccccc3)c12,0.3%
13,Cc1ccc(OCC(=O)N2CCN(S(=O)(=O)c3ccc(Cl)s3)CC2)cc1C,2.3%
14,O=C1CCCc2nn(-c3ccccc3)nc21,0.8%
15,CC1(C(=O)NS(=O)(=O)c2cccc(F)c2)CCN1C(=O)Cc1cc(F)ccc1F (centres undefined),-0.4%
16,CCN(CC)C(=O)Oc1ccc(OC(=O)N(CC)CC)cc1,-0.8%
17,CC1(C)OC(=O)C2=C(C[C@@H](C3CC3)O[C@H]2CCc2cccc(Cl)c2)O1,1%
18,CCOC(=O)N1CCN(C(=O)c2ccc(CN(c3ccc(C)c(C)c3)S(C)(=O)=O)cc2)CC1,5.2%
19,Cc1c(C(=O)N2CCN(c3ccc(F)cc3)CC2)oc2c1C(=O)CCC2,-1%
20,COc1ccc(NC(=O)CN(C)C(=O)c2cc(C3CC3)nn2-c2ccccc2)cc1,-0.5%
21,Cc1cc2ncn(CCCCOc3ccccc3)c2cc1C,77.9% (active)
22,O=C(NCCOc1ccccc1Cl)C(=O)Nc1ccccc1,-1.3%
23,COc1ccc(CCNc2cc(N3CCN(C(=O)c4ccccc4OC)CC3)ccc2[N+](=O)[O-])cc1OC,55.3% (active)
24,COc1ccc(NS(=O)(=O)c2cc(NC(=O)C3CCCCC3)ccc2N2CCOCC2)cc1,-0.4%

row,Structure (SMILES),inhibition
1,C/C(=N\NC(=S)NCc1ccccc1)c1ccc(Cl)cc1,3.5%
2,CCn1nnc(NC(=O)c2c(OC)cccc2OC)n1,-1%
3,NNc1nc2c(Cl)cccc2s1,-0.9%
4,CCCc1nc(N)nc2c1C(=O)CC(C)(C)C2,-2.5%
5,COc1cc(C(=O)NNC(=O)CN2C(=O)NC3(CCCC3)C2=O)cc(OC)c1OC,-0.8%
6,COCCNc1nc(Nc2ccccc2Cl)c2sc(-c3ccccc3)cc2n1,2.1%
7,CN(C)C(CNC(=O)c1cc2ccccc2o1)c1ccccc1 (centres undefined),0.1%
8,COc1ccc(C2=NS(=O)(=O)N(C)C(C(=O)NC(C)c3ccccc3)=C2)cc1 (centres undefined),-1.4%
9,COc1cc(OC)cc(/C(N)=N/O)c1,0.6%
10,COc1ccc(NC(=O)COC(=O)c2ccc(NS(=O)(=O)/C=C/c3ccccc3)cc2)cc1,-9%
11,COc1ccc(Br)cc1C(=O)Nc1cccc(C)c1C,-1.2%
12,O=C(Nc1ccc(Cl)cc1)Nc1nnc(/C=C/c2ccccc2)s1,89.9% (active)
13,Fc1ccccc1CNC(=S)Nc1ccc(Cl)cc1,102% (active)
14,Cc1ccc2nnn(Cc3cccc(C(C)(C)C)c3O)c2c1,93.7% (active)
15,COc1ccccc1NC(=O)C1=C(C)Nc2nc3ccccc3n2C1c1cccs1 (centres undefined),0.9%
16,O=C(COc1ccc(Cl)cc1)NCCS(=O)(=O)N1CCN(c2ccc(F)cc2)CC1,1.5%
17,Cn1c(=O)c2c(nc(CN3CCOCC3)n2Cc2ccccc2)n(C)c1=O,0.1%
18,COc1cccc(CNS(=O)(=O)c2ccc3c(c2)CC(C)N3C(=O)C2CCC2)c1 (centres undefined),90.4% (active)
19,COc1ccc(NC(=O)c2cc3nc(-c4ccccc4)cc(C)n3n2)cc1OC,2.1%
20,Brc1ccc(Nc2c3c(nc4ncnn24)CCC3)cc1,-4.1%
21,CC(Oc1ccc(F)cc1)C(=O)Nc1ccccc1C(=O)NC1CC1 (centres undefined),-1.6%
22,CC1=NN(/C(=N\c2nnc(C)s2)Nc2ccccc2)[C@H](c2ccc(C)cc2)S1,0.1%
